Bioassay records deposited in PubChem BioAssay by National Center for Advancing Translational Sciences (NCATS).
The list is not random: actives were taken first. Their share in the collection is about 3.3%.
TbPYK inhibitor – qHTS of Trypanosoma Brucei Inhibitors. pyruvate kinase (Trypanosoma brucei), Q57TT1. TbPYK enzyme, Kinase-Glo Plus ATP luminescence, 45 min. Potency, µM (doses to about 76.8 µM), actives largely listed as inhibitors. actives 0.12% (n = 410,000). AID 624173, 2012; note: nearly all actives have a fitted effect of over 50% in size
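ADP (130 uM final) triggers the TbPYK reaction after compound addition; incubation is 45 min at room temperature. Kinase-Glo Plus is then added and luminescence imaged. Normalized data are fitted to concentration-effect curves.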
FBPA Giardia inh – qHTS Assay for Inhibitors of Fructose-1,6-bisphosphate Aldolase from Giardia Lamblia. actives 0.71% (n = 290,000). Potency, µM (highest dose often 59.6 µM), usual class: inhibitors. purified Giardia FBPA. A8B2U2; note: nearly all actives have a fitted effect of over 55% in size
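40 nM FBPA preincubated 10 min at RT with compound (up to 57.5 uM final), then substrate plus GAPDH/TPI/NAD/arsenate coupling and diaphorase/resazurin added. Fluorescence read after 20 min at RT, 525/598 nm.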
Sm TGR block – qHTS Assay for the Inhibitors of Schistosoma Mansoni Peroxiredoxins; Schistosoma mansoni thioredoxin glutathione reductase (TGR), Q962Y6; purified TGR, DTNB reduction, TNB absorbance 405 nm; Potency, µM (doses to about 114 µM), usual class: inhibitors; actives 3% (n = 360,000); AID 485364, 2010; note: nearly all actives have a fitted effect of over 60% in size
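TGR 20 nM + NADPH 100 uM (dispensed conc.), cpd preinc 15 min RT; start with NADPH (500 uM addition) then DTNB (15 mM addition). Kinetic TNB absorbance, 405 nm filter. Four-parameter Hill fit across titration.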
RE007 growth inh – qHTS Assay for Inhibitors of the HIV-1 protein Vpr; S. pombe RE007 Vpr strain, BacTiter-Glo ATP luminescence, 24 h; Potency, µM (highest dose often 92.2 µM), actives largely listed as inhibitors; actives 0.21% (n = 360,000); active = well fitted falling curve with a large enough effect; inconclusive = small, poorly fitted or top-dose-only effect; inactive = no such curve, though single readings can be large or run the other way; note: nearly all actives have a fitted effect of over 50% in size
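Fission yeast strain RE007, carrying one chromosomally integrated HIV-1 vpr copy, was seeded at OD 0.01 in PMG+AL medium with 23 nL pinned compound. After 24 h at 30 °C and 99% humidity, viability was read by BacTiter-Glo luminescence.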
LmPK inh – qHTS Assay for Inhibitors of Leishmania Mexicana Pyruvate Kinase (LmPK); Q27686; purified LmPK, Kinase-Glo ATP luminescence, 1 h; Potency, µM (doses to about 57.5 µM), actives largely listed as inhibitors; actives 0.37% (n = 290,000)
Target sequence (Q27686 whole entry, looked up): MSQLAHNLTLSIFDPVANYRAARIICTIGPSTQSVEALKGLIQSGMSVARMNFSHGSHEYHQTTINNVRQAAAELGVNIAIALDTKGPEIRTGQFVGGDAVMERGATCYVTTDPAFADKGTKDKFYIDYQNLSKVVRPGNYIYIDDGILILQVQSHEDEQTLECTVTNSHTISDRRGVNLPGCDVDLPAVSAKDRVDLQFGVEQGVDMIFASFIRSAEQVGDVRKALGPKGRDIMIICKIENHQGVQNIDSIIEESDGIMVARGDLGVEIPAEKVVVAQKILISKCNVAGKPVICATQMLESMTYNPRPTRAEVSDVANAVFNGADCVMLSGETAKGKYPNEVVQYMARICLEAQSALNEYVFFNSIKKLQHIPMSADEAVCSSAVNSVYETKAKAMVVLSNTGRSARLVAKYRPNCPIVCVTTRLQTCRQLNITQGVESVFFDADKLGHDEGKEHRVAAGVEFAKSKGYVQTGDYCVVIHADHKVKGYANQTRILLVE
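Pyruvate kinase activity monitored as ATP production (luciferase luminescence). Conditions: 0.1 nM enzyme, 0.5 mM PEP, 0.1 mM ADP, 1 h, RT; normalized against uninhibited and no-enzyme wells.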
A number is an active result. Unless noted, calls come from the whole dose curve; as a rule, active = well fitted curve in the direction sought with a large enough effect; inconclusive = small, poorly fitted or top-dose-only effect, or another doubt; inactive = no such curve, though single readings can be large; an effect the other way counts as inactive or inconclusive.

For COc1ccc(-c2cc(C(F)(F)F)nc(S(=O)(=O)CCC(=O)N3CCOCC3)n2)cc1 the results were TbPYK inhibitor inactive, FBPA Giardia inh inactive, Sm TGR block 28µM, RE007 growth inh inactive and LmPK inh inactive.
Cc1cc(C)n2nc(SCc3nnc(-c4ccc(F)cc4)o3)nc2n1 was read as FBPA Giardia inh inactive, Sm TGR block inactive and LmPK inh inactive.
CCN(CC)S(=O)(=O)c1cccc(C(=O)N/N=C/c2ccc(O)c(O)c2O)c1 was read as TbPYK inhibitor inconclusive, FBPA Giardia inh 4.46µM, Sm TGR block inconclusive, RE007 growth inh inactive and LmPK inh inactive.
`Cc1nnc(SCC2=C(C(=O)O)N3C(=O)C(NC(=O)Cn4nc(C(F)F)c(Cl)c4C)C3SC2)s1` (stereo unspecified) gave TbPYK inhibitor inactive, FBPA Giardia inh 4µM, Sm TGR block 13µM, RE007 growth inh inactive and LmPK inh inactive.
Screening Cc1nc2ccc(S(=O)(=O)NCC(=O)N3CCc4ccccc43)cc2s1 returned TbPYK inhibitor inactive, FBPA Giardia inh inactive, Sm TGR block 56.2µM, RE007 growth inh inactive and LmPK inh inactive.
For COc1ccccc1-n1c(-c2ccccc2)n[nH]c1=S the results were TbPYK inhibitor 6.3µM, FBPA Giardia inh inactive, RE007 growth inh inactive and LmPK inh inactive.
For N/C(=N\OC(=O)c1ccc([N+](=O)[O-])cc1Cl)c1ccccn1 the results were TbPYK inhibitor inconclusive, FBPA Giardia inh inactive, Sm TGR block inconclusive, RE007 growth inh inactive and LmPK inh 18µM.
Screening CCCCNC(=O)CS(=O)Cc1nc(-c2ccc(C)cc2)oc1C (stereo unspecified) returned TbPYK inhibitor inactive, FBPA Giardia inh inactive, Sm TGR block 45µM, RE007 growth inh inactive and LmPK inh inactive.
Screening O=C1OC(c2cccs2)=N/C1=C/c1ccc(-c2cccc(C(=O)O)c2)o1 returned TbPYK inhibitor inactive, FBPA Giardia inh inactive, Sm TGR block 22µM, RE007 growth inh inactive and LmPK inh inactive.
Screening Cc1cccc(-c2nc(S(=O)(=O)c3ccccc3)c(N3CCOCC3)o2)c1 returned TbPYK inhibitor inactive, Sm TGR block 44.7µM, RE007 growth inh inactive and LmPK inh inactive.
`Cc1nnc(Sc2nc3ccccc3o2)c2ccccc12` gave TbPYK inhibitor inactive, FBPA Giardia inh inactive, Sm TGR block 32µM, RE007 growth inh inactive and LmPK inh inactive.
Screening N=C1CCCN1CC(=O)c1cccs1 returned TbPYK inhibitor inactive, FBPA Giardia inh inactive, RE007 growth inh inactive and LmPK inh inactive.
Screening N#CC(C#N)=Cc1cc2ccccc2nc1N1CCCCC1 returned TbPYK inhibitor inactive, FBPA Giardia inh inactive, Sm TGR block 5µM, RE007 growth inh inactive and LmPK inh inactive.
`CCCN1CCOC(CC(=O)Nc2ccc([N+](=O)[O-])cc2)C1=O` (stereo unspecified) gave TbPYK inhibitor inactive, FBPA Giardia inh inactive, Sm TGR block 28µM, RE007 growth inh inconclusive and LmPK inh inactive.
For CC(=NCc1ccco1)c1c(O)n(C)c(=O)n(C)c1=O the results were TbPYK inhibitor inactive, FBPA Giardia inh inactive, Sm TGR block inactive, RE007 growth inh inactive and LmPK inh inactive.
Fc1ccc(CNC(=S)Nc2ccc(Cl)cc2Cl)cc1 was read as TbPYK inhibitor inactive, FBPA Giardia inh inactive, Sm TGR block inactive, RE007 growth inh inactive and LmPK inh inactive.
CCSc1oc(-c2ccco2)nc1S(=O)(=O)c1ccc(F)cc1 was read as TbPYK inhibitor inactive, FBPA Giardia inh inconclusive, Sm TGR block 14µM, RE007 growth inh inactive and LmPK inh inactive.
For O=c1c(-c2ccc(F)cc2)nc2cnc(Oc3cccc(Cl)c3)nc2n1C[C@H]1CCCO1 the results were FBPA Giardia inh inactive.
For Cc1cc(Br)ccc1OCc1nc(-c2cccnc2)no1 the results were TbPYK inhibitor inactive, FBPA Giardia inh inactive, Sm TGR block inactive, RE007 growth inh inactive and LmPK inh inactive.
For CC(C)CC(=O)/C=C/n1c(=S)oc2ccccc21 the results were TbPYK inhibitor inactive, FBPA Giardia inh inactive, Sm TGR block 6.3µM, RE007 growth inh inactive and LmPK inh inactive.
For CCOC(=O)c1c(OCCO)nn(-c2ccc(Cl)cc2)c1N the results were TbPYK inhibitor inactive, FBPA Giardia inh inactive, Sm TGR block inactive, RE007 growth inh inactive and LmPK inh inactive.
O=C(CCc1ccccc1)Nc1nccs1 was read as TbPYK inhibitor inactive, FBPA Giardia inh inactive, Sm TGR block inactive, RE007 growth inh inactive and LmPK inh inactive.
Nc1cc(Cl)ccc1N1CCCCCC1 was read as TbPYK inhibitor inactive, FBPA Giardia inh inactive, Sm TGR block 6.31µM, RE007 growth inh inactive and LmPK inh inactive.
For COc1nc(-c2ccccc2)ccc1-c1noc(-c2ccccc2Br)n1 the results were TbPYK inhibitor inactive and Sm TGR block inactive.
CCOC(=O)C1CCN(Cc2ccc(Cl)nc2)CC1 was read as TbPYK inhibitor inactive, FBPA Giardia inh inactive, Sm TGR block inactive, RE007 growth inh inactive and LmPK inh inactive.
CC(C)c1nnc(NC(=O)c2nc(SCc3ccc(F)cc3)ncc2Cl)s1 was read as TbPYK inhibitor inactive and Sm TGR block inactive.
`CC(C)(C)OC(=O)C[C@@H]1C/C=C\C[C@@H](CC(=O)NCCO)C(=O)N[C@H](Cc2ccccc2)COC1=O` gave TbPYK inhibitor inactive and RE007 growth inh inactive.
Screening Cc1ccc(C(=O)O)cc1NC(=S)NC(=O)Cc1ccccc1 returned TbPYK inhibitor inactive, FBPA Giardia inh inactive, Sm TGR block inactive, RE007 growth inh inactive and LmPK inh inactive.
`COC(=O)/C(=C/c1cn(C)c2ccccc12)[N+](=O)[O-]` gave FBPA Giardia inh inactive, Sm TGR block inconclusive and LmPK inh inactive.
Screening COc1ccc(NC(=S)N(CCC(C)C)C2CCN(C(C)C)CC2)cc1Cl returned TbPYK inhibitor inactive, FBPA Giardia inh inconclusive, Sm TGR block inactive, RE007 growth inh inactive and LmPK inh inactive.
Screening O=C(Nc1c(Br)cc2c(c1Br)Cc1ccccc1-2)C(Cl)Cl returned TbPYK inhibitor inactive and RE007 growth inh inactive.
